Inconclusive results are not listed. Activity calls are given as the source filed them. Unless noted, the call rests on the fitted dose curve; in most records, active means well fitted curve in the direction sought with a large enough effect; inconclusive means small, poorly fitted or top-dose-only effect, or another doubt; inactive means no such curve, though single readings can be large; an effect the other way counts as inactive or inconclusive.
What was measured:
[1] = AP1 Signaling Pathway (AID 357; active means well fitted curve in either direction with a large enough effect, not every such curve was filed as active;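 further: ME-180 reporter cells stimulated with EGF at its EC50 level; on the % scale 0 is the no-effect control and ±100 the full control effect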)
Outline: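 Cells are seeded overnight, exposed to compound titrations and an EC50 level of EGF for 5 hours at 37 °C, then loaded with CCF4 dye for 2.5 hours. Beta-lactamase activity under the AP-1 element is read as a blue/green ratio.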

[2] = NFAT Signaling Pathway (AID 444; active means well fitted curve in either direction with a large enough effect, not every such curve was filed as active;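 further: carbachol stimulus at about its EC50 of 1 µM final; on the % scale 0 is the no-effect control and ±100 the full control effect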); settings: Jurkat NFAT-bla M1, carbachol, beta-lactamase ratio, 5 h; at 17.2 µM (top of the series) unless noted
Outline: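 Jurkat cells with NFAT-driven β-lactamase reporter and co-expressed M1 receptor, stimulated with carbachol (final 1 uM, ~EC50), compound titration, 5 h at 37 °C. CCF4 loaded 1 h at RT; 460/530 nm ratio gave %activity and AC50.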

[3] = Stat Signaling Pathway (AID 446; active means well fitted curve in either direction with a large enough effect, not every such curve was filed as active;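 further: ME-180 cervical cancer cells given 40 pM IL-6 alongside compound; SIE-controlled beta-lactamase reporter measured as 460/530 nm FRET emission ratio; on the % scale 0 is the no-effect control and ±100 the full control effect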)
Outline: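 FRET read-out (405 nm excitation, 460/530 nm emission) of a beta-lactamase reporter under a STAT-inducible element in ME-180 cervical carcinoma cells. Cells with compound receive 40 pM IL-6 for 5 h. Values are normalised to AC90 stimulation and AC90 JAK-inhibitor controls.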

[4] = biological target: Glucocorticoid receptor (Homo sapiens) (UniProt P04150); assay: GR-GFP Redistribution (AID 450;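 active means compounds whose dose series gives a full or clear partial fitted curve of increased nuclear translocation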; further: potency means the concentration at half of the fitted maximal effect); settings: U2OS GR-GFP nuclear translocation, laser cytometry, 2 h
[5] = biological target: Glucocorticoid receptor (Homo sapiens) (UniProt P04150); assay: GR-EFC Redistribution (AID 451; calls by dose curve; further: potency means the concentration at half of the fitted maximal effect); settings: CHO-K1 GR-EFC translocation, beta-gal luminescence, 2 h
Outline: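 CHO-K1 cells expressing nuclear EA and GR-ED fragments of b-gal; compounds titrated up to 46 uM final, 2 h at 37 C. GR nuclear translocation read as complemented b-gal luminescence after 1 h RT detection.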

[6] = biological target: Mitogen-activated protein kinase 10 (Mus musculus) (UniProt Q61831); assay: JNK3 AlphaScreen Assay (AID 530; active means well fitted curve in either direction with a large enough effect, not every such curve was filed as active;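 further: kinase came from lysate of stimulated human HepG2 cells; signal reports phosphorylation of biotinylated GST-cJun 1-79 at Ser73 with 10 µM ATP; on the % scale 0 is the no-effect control and ±100 the full control effect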)
Outline: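 Activity was read by AlphaScreen after JNK3-containing HepG2 lysate (cytokine pre-activated) phosphorylated biotinylated GST-cJun with 10 uM ATP at room temperature. Phospho-Ser73 cJun antibody with Protein-A acceptor beads provided detection.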

[7] = biological target: 3',5'-cyclic-AMP phosphodiesterase 4B (Homo sapiens) (UniProt Q07343); assay: qHTS Assay for Inhibitors of PDE-IV (AID 607; active means well fitted activation curve with a large enough effect in the main read-out, with a control signal flat, not every such curve was filed as active; further: % of control where 0% means no effect)
Outline: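 Cell-based read-out of cAMP via a modified cyclic nucleotide-gated channel and membrane potential dye (535/590 nm) in HEK293 cells expressing PDE4 endogenously. Compounds tested up to 22.9 uM final; 100 uM RO 20-1724 reference.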

[8] = qHTS Assay for Lipid Storage Modulators (AID 1519; calls by dose curve); settings: Drosophila S3 cells, BODIPY lipid droplet/cell ratio, laser cytometry, cells loaded with oleic acid
Outline: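 Cells seeded at 5,000 per well were treated with compounds over a concentration series and loaded with oleic acid (400 uM, as added). Lipid droplet fluorescence (488 nm excitation, 500-530 nm channel) was read by laser-scanning cytometry and normalized to 20 uM Triacsin C.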

[9] = biological target: Ubiquitin carboxyl-terminal hydrolase 1 (Homo sapiens) (UniProt O94782); assay: Inhibitors of USP1/UAF1: Pilot qHTS (AID 504865);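 further: rhodamine fluorescence freed from ubiquitin-rhodamine substrate followed over time; top concentration of the series differs between compounds; on the % scale 0 is the no-effect control and ±100 the full control effect; nearly all actives have a fitted effect of over 35% in size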
Outline: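 Kinetic fluorescence assay: 1nM USP1/UAF1, 15 min compound preincubation, then 150nM Ub-Rho; 480/540 nm.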

[10] = biological target: Luciferin 4-monooxygenase (Photinus pyralis) (UniProt P08659); assay: Biochemical firefly luciferase enzyme assay for NPC (AID 624030);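 further: purified P. pyralis luciferase at 10 nM with luciferin and ATP substrate; 0% = DMSO and -100% = full luciferase inhibition by PTC124 control; nearly all actives have a fitted effect of over 70% in size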
Outline: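 Purified P. pyralis luciferase at 10 nM in 50 mM Tris Acetate (final), luminescence read within 5 minutes of enzyme addition to compounds. Activity normalised to PTC124 versus DMSO; concentration-response curves classed by r2, magnitude and activity.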

[11] = S16 Schwann cell viability assay (CellTiter-Glo assay) (AID 624031);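 further: native untransfected S16 rat Schwann cells; cellular ATP luminescence as a viability measure; plate controls were DMSO-treated cells for no effect and cell-free wells for full effect; nearly all actives have a fitted effect of over 70% in size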
Outline: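 Parental S16 cells, 24 h compound, 37 °C. ATP-luminescence viability; DMSO = 0% activity, empty wells as reference; curves classified by fit quality and efficacy.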

[12] = qHTS profiling for inhibitors of Plasmodium falciparum proliferation (AID 504749); further: nearly all actives have a fitted effect of over 60% in size; further: potency means the concentration at half of the fitted maximal effect;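 on activity, negative = inhibition: 0% = DMSO vehicle and full inhibition = artemisinin control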; settings: P. falciparum in erythrocytes, SYBR Green DNA, 72 h
Outline: (§1)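 Each compound contacts P. falciparum-infected red blood cells for 72 h at 37 C; lysis buffer (Tris, EDTA, saponin, Triton X, SYBR Green I) is added and fluorescence measured next morning; values normalized to controls.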

C2A = assay: as above; settings: P. falciparum in erythrocytes, SYBR Green DNA, 72 h; series mostly up to 12.8 µM
Outline: as §1

CP191 = assay: as above; settings: P. falciparum in erythrocytes, SYBR Green DNA, 72 h; series mostly up to 12.8 µM
Outline: as §1

CP247 = assay: as above; settings: P. falciparum in erythrocytes, SYBR Green DNA, 72 h; series mostly up to 12.8 µM
Outline: as §1

CP250 = assay: as above; settings: P. falciparum in erythrocytes, SYBR Green DNA, 72 h; series mostly up to 12.8 µM
Outline: as §1

CP256 = assay: as above; settings: P. falciparum in erythrocytes, SYBR Green DNA, 72 h; series mostly up to 12.8 µM
Outline: as §1

FAB9 = assay: as above; settings: P. falciparum in erythrocytes, SYBR Green DNA, 72 h; series mostly up to 12.8 µM
Outline: as §1

JCK = assay: as above; settings: P. falciparum in erythrocytes, SYBR Green DNA, 72 h; series mostly up to 12.8 µM
Outline: as §1

PC49 = assay: as above; settings: P. falciparum in erythrocytes, SYBR Green DNA, 72 h; series mostly up to 12.8 µM
Outline: as §1

[13] = measured here: cell count channel max response
[14] = measured here: lipid channel max response
[15] = at 12.8 µM (top of the series), parasite line A
[16] = at 12.8 µM (top of the series), parasite line B

Chain of Glucocorticoid receptor (Homo sapiens) (P04150 whole entry, looked up, the tested form may be a part): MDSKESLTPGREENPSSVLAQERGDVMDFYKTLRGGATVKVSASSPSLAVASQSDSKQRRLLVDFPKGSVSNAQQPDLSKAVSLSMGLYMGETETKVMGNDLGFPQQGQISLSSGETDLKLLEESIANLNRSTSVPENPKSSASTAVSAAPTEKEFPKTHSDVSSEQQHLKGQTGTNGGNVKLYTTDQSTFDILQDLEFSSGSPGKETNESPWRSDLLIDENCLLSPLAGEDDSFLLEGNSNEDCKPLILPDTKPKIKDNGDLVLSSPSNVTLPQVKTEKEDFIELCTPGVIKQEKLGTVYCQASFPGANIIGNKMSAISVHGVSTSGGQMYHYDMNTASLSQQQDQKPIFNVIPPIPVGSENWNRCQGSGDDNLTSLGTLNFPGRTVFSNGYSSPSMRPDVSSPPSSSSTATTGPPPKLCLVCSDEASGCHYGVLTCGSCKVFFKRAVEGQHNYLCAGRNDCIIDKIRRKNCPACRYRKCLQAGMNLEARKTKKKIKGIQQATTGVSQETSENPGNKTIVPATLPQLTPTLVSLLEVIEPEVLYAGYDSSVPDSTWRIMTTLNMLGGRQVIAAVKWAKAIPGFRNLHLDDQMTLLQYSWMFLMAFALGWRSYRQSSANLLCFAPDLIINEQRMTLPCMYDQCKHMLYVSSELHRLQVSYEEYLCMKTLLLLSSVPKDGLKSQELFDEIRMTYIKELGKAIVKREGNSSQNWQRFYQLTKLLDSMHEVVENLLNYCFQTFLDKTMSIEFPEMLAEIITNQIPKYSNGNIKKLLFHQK
Chain of Luciferin 4-monooxygenase (Photinus pyralis) (P08659 whole entry, looked up): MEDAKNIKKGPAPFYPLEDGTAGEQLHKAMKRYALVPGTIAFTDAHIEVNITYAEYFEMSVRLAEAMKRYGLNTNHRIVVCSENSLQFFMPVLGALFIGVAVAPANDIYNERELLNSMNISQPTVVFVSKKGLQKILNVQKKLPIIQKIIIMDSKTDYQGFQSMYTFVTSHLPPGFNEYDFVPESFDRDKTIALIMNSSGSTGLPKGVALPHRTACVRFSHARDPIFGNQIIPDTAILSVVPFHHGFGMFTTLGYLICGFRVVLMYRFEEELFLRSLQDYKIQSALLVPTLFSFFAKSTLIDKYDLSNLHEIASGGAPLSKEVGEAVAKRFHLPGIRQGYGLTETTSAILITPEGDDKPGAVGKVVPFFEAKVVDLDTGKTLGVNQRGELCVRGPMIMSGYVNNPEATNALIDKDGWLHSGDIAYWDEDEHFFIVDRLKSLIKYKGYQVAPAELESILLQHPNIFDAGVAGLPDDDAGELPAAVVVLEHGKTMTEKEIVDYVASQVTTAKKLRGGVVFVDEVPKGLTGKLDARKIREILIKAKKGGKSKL
Chain of 3',5'-cyclic-AMP phosphodiesterase 4B (Homo sapiens) (Q07343 whole entry, looked up): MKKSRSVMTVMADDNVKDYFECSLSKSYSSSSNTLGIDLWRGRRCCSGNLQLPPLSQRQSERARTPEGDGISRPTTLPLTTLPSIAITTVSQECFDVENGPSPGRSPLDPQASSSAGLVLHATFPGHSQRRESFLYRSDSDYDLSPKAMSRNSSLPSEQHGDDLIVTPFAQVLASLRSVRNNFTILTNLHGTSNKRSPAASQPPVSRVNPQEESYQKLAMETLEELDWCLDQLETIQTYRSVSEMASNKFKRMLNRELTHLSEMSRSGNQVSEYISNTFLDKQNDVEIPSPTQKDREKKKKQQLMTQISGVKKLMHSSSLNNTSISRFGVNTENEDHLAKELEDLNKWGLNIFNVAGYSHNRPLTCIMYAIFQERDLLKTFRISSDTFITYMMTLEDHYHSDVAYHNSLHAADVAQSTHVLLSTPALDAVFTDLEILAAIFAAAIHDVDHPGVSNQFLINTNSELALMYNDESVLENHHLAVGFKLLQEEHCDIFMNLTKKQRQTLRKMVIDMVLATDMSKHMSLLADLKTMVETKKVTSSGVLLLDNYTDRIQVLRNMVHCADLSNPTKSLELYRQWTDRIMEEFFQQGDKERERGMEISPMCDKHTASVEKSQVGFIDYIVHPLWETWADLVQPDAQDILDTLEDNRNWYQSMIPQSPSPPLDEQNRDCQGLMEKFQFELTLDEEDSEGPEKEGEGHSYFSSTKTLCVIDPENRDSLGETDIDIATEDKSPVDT
Chain of Ubiquitin carboxyl-terminal hydrolase 1 (Homo sapiens) (O94782 whole entry, looked up): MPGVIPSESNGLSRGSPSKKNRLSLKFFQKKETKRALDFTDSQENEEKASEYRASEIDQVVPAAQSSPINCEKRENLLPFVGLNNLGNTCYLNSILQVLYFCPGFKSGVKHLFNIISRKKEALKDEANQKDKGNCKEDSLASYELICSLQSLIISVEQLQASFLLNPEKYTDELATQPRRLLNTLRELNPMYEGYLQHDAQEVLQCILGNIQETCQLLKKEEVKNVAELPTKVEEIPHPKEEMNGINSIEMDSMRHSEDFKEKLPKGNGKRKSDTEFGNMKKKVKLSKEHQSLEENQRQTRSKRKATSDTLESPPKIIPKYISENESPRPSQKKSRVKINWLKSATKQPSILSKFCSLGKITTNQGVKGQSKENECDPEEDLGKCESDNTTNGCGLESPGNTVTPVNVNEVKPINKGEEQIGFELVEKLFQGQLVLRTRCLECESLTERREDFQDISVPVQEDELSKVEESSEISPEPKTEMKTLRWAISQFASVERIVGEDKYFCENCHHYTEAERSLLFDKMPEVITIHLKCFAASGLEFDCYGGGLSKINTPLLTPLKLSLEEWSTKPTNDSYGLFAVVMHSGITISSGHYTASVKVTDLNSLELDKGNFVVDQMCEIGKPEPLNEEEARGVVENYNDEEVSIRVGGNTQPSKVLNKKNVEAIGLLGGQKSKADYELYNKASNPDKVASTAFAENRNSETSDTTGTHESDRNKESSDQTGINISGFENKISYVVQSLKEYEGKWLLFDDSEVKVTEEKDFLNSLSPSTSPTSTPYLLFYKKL

Cc1cccc(C)c1NC(=O)[C@H](C)N
-3.54%: max response [8, 13]
inactive: outcome [1] | activity change, negative = inhibition [2] -7.54% | outcome [3] | Potency [4] > 20.6 µM | Potency [5] > 20.6 µM | Potency [6] | outcome [7] | activity change, negative = inhibition ([8]; at 25.7 µM (top of the series)) -1.94% | Potency [9] | Potency [10] | outcome [11] | activity, negative = inhibition [12, 15] 7.15% | activity, negative = inhibition [12, 16] 10.5% | Potency (C2A) | Potency (CP191) | Potency (CP247) | Potency (CP250) | Potency (CP256) | Potency (FAB9) | Potency (JCK) | Potency (PC49)
-7.81%: max response [8, 14]

CS(=O)(=O)Nc1cccc(-c2nc(Nc3ccccc3)c3ccccc3n2)c1
inactive: outcome [1] | Potency [4] > 46 µM | Potency [5] > 46 µM | Potency [6] | activity change, negative = inhibition ([8]; at 57.5 µM (top of the series)) 7.97%
2.43%: max response [8, 14]
-5.28%: max response [8, 13]

COc1cc2nc(N3CCN(C(=O)[C@@H]4COc5ccccc5O4)CC3)nc(N)c2cc1OC
inactive: outcome [1] | outcome [3] | outcome [7] | activity change, negative = inhibition ([8]; at 25.7 µM (top of the series)) -1.08% | Potency [10] | outcome [11] | activity, negative = inhibition ([12]; at 28.7 µM (top of the series), parasite line B) -13.1% | Potency (C2A) | Potency (CP250) | Potency (CP256) | Potency (FAB9) | Potency (JCK) | Potency (PC49)
-1.2%: max response [8, 13]
active: Potency (CP191) 7.94 µM
-1.61%: max response [8, 14]

C[C@H](N[C@@H](C)COc1ccccc1)[C@H](O)c1ccc(O)cc1
-3.47%: max response [8, 14]
-4.01%: max response [8, 13]
inactive: outcome [1] | activity change, negative = inhibition [2] -9.06% | outcome [3] | Potency [4] > 20.6 µM | Potency [5] > 20.6 µM | Potency [6] | outcome [7] | activity change, negative = inhibition ([8]; at 25.7 µM (top of the series)) 0.23% | Potency [9] | Potency [10] | outcome [11] | activity, negative = inhibition [12, 15] 2.67% | activity, negative = inhibition [12, 16] 10.2% | Potency (C2A) | Potency (CP191) | Potency (CP247) | Potency (CP250) | Potency (CP256) | Potency (FAB9) | Potency (JCK) | Potency (PC49)

CS(=O)(=O)c1ccc([C@H](O)[C@H](CF)NC(=O)C(Cl)Cl)cc1
2.55%: max response [8, 14]
inactive: outcome [1] | activity change, negative = inhibition [2] 1.9% | outcome [3] | Potency [4] > 20.6 µM | Potency [5] > 20.6 µM | Potency [6] | outcome [7] | activity change, negative = inhibition ([8]; at 25.7 µM (top of the series)) 1.06% | Potency [10] | outcome [11]
1.07%: max response [8, 13]

Cn1nnnc1SCC1=C(C(=O)O)N2C(=O)[C@@H](NC(=O)[C@@H](O)c3ccccc3)[C@@H]2SC1
-4.52%: max response [8, 13]
-13.8%: max response [8, 14]
inactive: outcome [1] | activity change, negative = inhibition [2] -2.02% | outcome [3] | Potency [4] > 20.6 µM | Potency [5] > 20.6 µM | outcome [7] | activity change, negative = inhibition ([8]; at 25.7 µM (top of the series)) 2.73% | Potency [9] | Potency [10] | outcome [11] | activity, negative = inhibition [12, 15] 11.7% | activity, negative = inhibition [12, 16] 11% | Potency (C2A) | Potency (CP191) | Potency (CP247) | Potency (CP250) | Potency (CP256) | Potency (FAB9) | Potency (JCK) | Potency (PC49)

Reference: PubChem BioAssay (NCATS)
